Structures are written as SMILES. The panel holds about 83,000 compounds, 20% with a hit somewhere; the sample as a whole holds those more often.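 Activity criterion: percent growth below 10, measured after cells in 96-well plates were exposed to a single compound concentration for 48 hours.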 Activity calls are given as the source filed them.

The assay concerns OVCAR-8 ovarian. Nature of the assay: NCI-60 one-dose screen, 48 h (100 = growth as untreated, 0 = no growth, -100 = all killed). The following applies: 10 µM unless noted.
For the compound `CC(=O)OC[C@]12CC[C@@H]([C@@H](C)c3nnc(-c4ccncc4)o3)[C@@H]1[C@H]1CC[C@@H]3[C@@]4(C)CC[C@H](OC(C)=O)C(C)(C)[C@@H]4CC[C@@]3(C)[C@]1(C)CC2`, the growth is 90.4% (inactive).

`CN(Cc1ccccc1)c1nc(Cl)c(C2CC(c3ccccc3)=NN2c2ccccc2)s1` (stereo not given): the growth is 91.5% (inactive).

With `CSc1nc(C)c([N+](=O)[O-])c(N)n1`, the growth was 100% (inactive).

Take `CN1CCN(Cc2ccc(NC(=O)c3cncc(C#Cc4cnc(N)c5ccc(F)cc45)c3)cc2C(F)(F)F)CC1`: the growth was 33.9% (inactive).

In the case of `CN1CCN(C(=O)[C@@]2(C)CC[C@]3(C)CC[C@]4(C)C(=CC[C@@H]5[C@@]6(C)CCC(=O)NC(C)(C)[C@@H]6CC[C@]54C)[C@@H]3C2)CC1`, the growth is 64.1% (inactive).

For the compound `COc1ccc(/C=C2\CN(C(=O)C(Cl)Cl)C/C(=C\c3ccc(OC)cc3)C2=O)cc1`, the growth is 19% (inactive).

As to `O=C(NNc1cnccn1)c1nc2cc(F)ccc2n2cccc12`, the growth was 15.7% (inactive).

With `COc1cc(/C=C2\CN(S(=O)(=O)c3ccccc3)C/C(=C\c3cc(CN4CCCCC4)c(O)c(OC)c3)C2=O)cc(CN2CCCCC2)c1O`, the growth was -25% (active).

Consider `COc1ccc(/C=C/C(c2cc(OC)c(OC)c(OC)c2)n2ccnc2)cc1O` (stereo not given), for which the growth was 41% (inactive).

As to `C/C=C(/C)n1cnc2c(Nc3ccccn3)nc(Cl)nc21`, the growth is 100% (inactive).

In the case of `Oc1ccc(/C=C/c2ccc(O)cc2)cc1`, the growth is 35.7% (inactive).

With `C#CCOc1cccc(-c2ncnc3cc(NC(=O)C=C)ccc23)c1`, the growth is 38.3% (inactive).

As to `CCOC(=O)c1nn(CC(O)c2ccccc2)c(NC(=O)Nc2cccc(F)c2)c1C` (stereo not given), the growth was 91.4% (inactive).

In the case of `O=C(N/N=C\c1ccccc1S(=O)(=O)O)N/N=C/c1ccccc1S(=O)(=O)O`, the growth was 100% (inactive).

For `CC[C@]12C=CCN3CC[C@@]4(c5ccc(OC)cc5N(C)[C@H]4[C@@](O)(C(=O)OC)[C@@H]1OC(=O)CCC[P+](c1ccccc1)(c1ccccc1)c1ccccc1)[C@@H]32`, the growth is 3.13% (active).

Turning to `CCCn1nc(C(=O)N(C)Cc2ccccc2)c2c1CCC(N1CCc3ccccc31)C2` (stereo not given), the growth was 93.4% (inactive).

Turning to `C=C1C(=O)O[C@H]2[C@H]1CC/C(COC(=O)/C=C\C(=O)NCc1ccc(Cn3c(=O)sn(CCCl)c3=O)cc1)=C\CC[C@@]1(C)O[C@@H]21`, the growth is 86.9% (inactive).

Regarding `COC(=O)c1ccc(NC(=O)Nc2ccc(C(=O)OC)cc2)cc1`, the growth is 104% (inactive).

As to `O=C(O)c1cn(C2CC2)c2cc(N3CCN(C(=O)Nc4nc(-c5ccc(Br)cc5)cs4)CC3)c(F)cc2c1=O`, the growth is 10% (inactive).

On to `NC(=O)c1c(NC(=O)c2cccc(C(F)(F)F)c2)sc2c1CCC(=O)C2`, for which the growth is 13.6% (inactive).

In the case of `CC1=C(C(=O)Nc2ccccc2)C(c2ccc3c(c2)OCO3)NC(=S)N1` (stereo not given), the growth is 104% (inactive).

Turning to `NS(=O)(=O)c1ccc(-c2cc(-c3nnc(SCC(=O)Nc4ccc(C(=O)/C=C/c5ccc(Cl)cc5)cc4)n3-c3ccccc3)c3ccccc3n2)cc1`, the growth was 89.9% (inactive).

Take `COC(=O)c1cc(Br)ccc1O`: the growth is 103% (inactive).

For `C=C1C(=O)O[C@H]2[C@H]1CC/C(COC(=O)/C=C/C(=O)OC/C1=C/CC[C@@]3(C)O[C@H]3[C@H]3OC(=O)C(=C)[C@@H]3CC1)=C\CC[C@@]1(C)O[C@@H]21`, the growth is 62.7% (inactive).

For `CNC1=CC(=O)c2c(C(=O)OC)c(C)[n+]([O-])c(C)c2C1=O`, the growth was 35% (inactive).

For `O=C(Nc1ncccc1OCc1ccccc1)NC1CCCCCC1`, the growth is 104% (inactive).

For `O=C1/C(=C\c2cccc3nccnc23)SC(=S)N1CCc1ccc(O)cc1`, the growth was 99.1% (inactive).

For the compound `O=C1/C=C/[C@@H](O)[C@@H]2C[C@@H](O)C[C@H]2/C=C/CCC[C@@H](O)CCO1`, the growth is 66.6% (inactive).

`Cc1ccc(CNc2c3ccccc3nc3ccccc23)cc1`: the growth is 21.8% (inactive).

In the case of `Cc1ccnc(Nc2ccc([N+](=O)[O-])c(NCCN3CCOCC3)n2)c1`, the growth is 34.8% (inactive).

As to `CSc1nn2c(-c3ccc4ccccc4c3)ccnc2c1C#N`, the growth was 23% (inactive).

Turning to `COc1cc2nc3sc(C(=O)Nc4ccc(C(=O)OC(C)C)cc4)c(C(=O)Nc4ccc(Cl)cc4C)n3c(=O)c2cc1OC`, the growth was 35.4% (inactive).

As for `COC(=O)/C=C1/SC(=Nc2ccc([N+](=O)[O-])cc2)N(CCc2c[nH]c3ccc(O)cc23)C1=O`, the growth was 38.4% (inactive).

Turning to `O=S1(=O)C=C(c2ccccc2)C(c2ccccc2)=C1`, the growth is 6.07% (active).

With `O=C(O)COc1ccc(Cl)c(Cl)c1`, the growth was 105% (inactive).

For `O=C1/C(=C/c2ccccn2)NC(=S)N1c1ccccc1Cl`, the growth was 30.4% (inactive).

For the compound `CCS/C(Nc1ccccc1)=C(\C#N)C(=O)Nc1ccc(OC)cc1`, the growth is 31.2% (inactive).

As to `COc1ccc(C(=O)N2c3ccccc3Sc3ccccc32)c(C(F)(F)F)c1`, the growth was 14.9% (inactive).

Consider `Cc1ccc(-c2csc(NC(=O)c3ccccc3CN3C(=O)c4ccccc4C3=O)n2)cc1`, for which the growth is 93.5% (inactive).

Turning to `CNC(=O)c1cc(Oc2cccc3nc(NC(=O)Nc4cc(C(F)(F)F)ccc4Cl)ccc23)ccn1`, the growth was 78% (inactive).

(Values after PubChem BioAssay (NCI).)
